# Measured values as given in PubChem BioAssay (NCATS).
# Values joined by “and” are separate entries in the source; they are usually repeats but may differ in a detail not shown here. Identical values can stand only once. Records with an inconclusive call do not appear. Entries that show only a call come without a potency. Some structures have more than one record in an assay (separate samples or runs), and their calls can disagree. Active and inactive are the calls of the source. Calls come from the whole dose curve; as a rule, active = well fitted curve in the direction sought with a large enough effect; inconclusive = small, poorly fitted or top-dose-only effect, or another doubt; inactive = no such curve, though single readings can be large; an effect the other way counts as inactive or inconclusive.
# Experiments:
# [1] = NCATS anti-infectives library activity on HEK293 viability as a counter-qHTS vs the C. elegans viability qHTS (AID 1745854); details: HEK293 viability counter-screen; series mostly up to 41.8 µM;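 note: HEK293 cells exposed to compounds for 24 hr before the viability read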
# In short: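 HEK293 cells (1,500/well) exposed 24 hr at 37C to 1:5 titrations, up to 41.7 uM final; counter-screen to a C. elegans viability qHTS. Viability by CellTiter-Glo luminescence after 10 min at room temperature; digitonin as control.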
# [2] = biological target: Glutathione peroxidase 1 (Homo sapiens) (UniProt P07203); assay: Primary qHTS Assay for Inhibitors of Recombinant Selenoprotein Glutathione Peroxidase 1 (GPX1) (AID 1845191); details: recombinant GPX1, GR-coupled NADPH fluorescence, 15 min; series mostly up to 48.8 µM; note: nearly all actives have a fitted effect of over 65% in size; note: potency is the fitted concentration of half-maximal effect
# Sequence of Glutathione peroxidase 1 (Homo sapiens) (P07203 whole entry, looked up): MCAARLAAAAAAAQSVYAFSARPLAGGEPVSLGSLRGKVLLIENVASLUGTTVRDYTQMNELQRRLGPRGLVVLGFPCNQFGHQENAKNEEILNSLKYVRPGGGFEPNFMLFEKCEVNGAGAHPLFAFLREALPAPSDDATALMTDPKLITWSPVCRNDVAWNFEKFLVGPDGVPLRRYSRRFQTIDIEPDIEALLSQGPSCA
# In short: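 10 nM GPX1 + cpd, 30 min RT; start w/ 1 mM GSH, 0.5 mM cumene hydroperoxide, 0.5 mM NADPH, 100 nM GR, 0.01% BSA; buffer 50 mM Tris-HCl pH 7.5, 2 mM EDTA, 150 mM NaCl; Fl 340/450, 0 & 15 min.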
# [3] = biological target: Phospholipid hydroperoxide glutathione peroxidase GPX4 (Homo sapiens) (UniProt P36969); assay: Primary qHTS Assay for Inhibitors of Recombinant Selenoprotein Glutathione Peroxidase 4 (GPX4) (AID 1845192); details: recombinant GPX4, GR-coupled NADPH fluorescence, 15 min; series mostly up to 50 µM; note: nearly all actives have a fitted effect of over 65% in size; note: potency is the fitted concentration of half-maximal effect
# Sequence of Phospholipid hydroperoxide glutathione peroxidase GPX4 (Homo sapiens) (P36969 whole entry, looked up): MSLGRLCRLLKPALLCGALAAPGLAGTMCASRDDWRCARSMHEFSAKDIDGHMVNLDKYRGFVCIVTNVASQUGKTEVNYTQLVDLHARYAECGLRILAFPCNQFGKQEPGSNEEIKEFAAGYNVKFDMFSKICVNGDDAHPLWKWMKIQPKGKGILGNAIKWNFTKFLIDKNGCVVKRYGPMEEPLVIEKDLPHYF
# In short: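 NADPH consumption, followed by fluorescence at 340/450 nm between 0 and 15 min, reports GPX4 activity via coupled glutathione reductase (100 nM). Enzyme 200 nM was pre-exposed to compound 30 min; 0.5 mM cumene hydroperoxide and 1 mM GSH served as substrates.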
# [4] = Quantitative High-Throughput drug screen in 47 multiple myeloma cell lines against the NCATS MIPE library collection: FR4_PLB cell viability assay (AID 1918924; note: nearly all actives have a fitted effect of over 35% in size; note: potency is the fitted concentration of half-maximal effect); details: FR4_PLB myeloma cells viability, CellTiter-Glo ATP, 48 h; series mostly up to 45.8 µM
# In short: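 Luminescent ATP measurement with CellTiter-Glo gives viability, scaled between DMSO-only wells (100%) and media-only wells (0%). Cells, 500 per well, faced library compounds for 48 hours at 37C.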
# [5] = biological target: Luciferin 4-monooxygenase (Photinus pyralis) (UniProt P08659); assay: Primary firefly luciferase (FLuc) qHTS assay for identification of artifact compounds. (AID 1845220); details: purified firefly luciferase, luminescence, 5 min; series mostly up to 54.1 µM; note: nearly all actives have a fitted effect of over 60% in size
# In short: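 FLuc 10 nM; luciferin 10 uM; ATP 10 uM; Tris-acetate pH 7.6, Mg-acetate 10 mM; 15 min RT preincubation; 5 min reaction; luminescence.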
# [6] = Primary fluorescence-based thiol-reactive (MSTI) qHTS assay for identification of artifact compounds. (AID 1845221); details: MSTI thiol-reactivity probe, 1 h; series mostly up to 53.8 µM;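 note: thiol-reactive compounds lower the probe fluorescence signal; nearly all actives have a fitted effect of over 65% in size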
# In short: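 Reactivity toward the thiol probe MSTI (4 uM) is scored by fluorescence at Ex/Em 525/598 nm after 1 h at room temperature. Acetyl-MSTI and MSTI define the activity scale.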
# [7] = test system: Nanoluciferase (engineered Oplophorus gracilirostris luciferase); assay: Primary Nanoluciferase (NLuc) qHTS assay for identification of artifact compounds. (AID 1845222); details: NLuc-conditioned medium, Nano-Glo luminescence, 5 min; series mostly up to 54.1 µM;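 note: NLuc secreted into diluted conditioned medium of S16 cells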
# In short: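 NLuc from S16 cell medium (1:55) plus test compounds, 15 min, room temperature. Luminescence after Nano-Glo (1:100) addition, 5 min.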
# [8] = Primary redox qHTS assay for identification of artifact compounds. (AID 1845223); details: Amplex Red/HRP redox cycling with DTT, fluorescence; series mostly up to 53.8 µM
# In short: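 Amplex Red (25 uM) and HRP (250 mU/mL) in HBSS, with compounds for 15 min, then 250 uM DTT for 30 min, room temperature, dark. Fluorescence 525/598 nm read; normalized to DMSO and 10 uM DA3003; Hill fit.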
compound,measurement,setting,value
O=C1c2ccccc2C(=O)c2ccccc21,outcome,[1],inactive
same,Potency,[2],inactive
same,Potency,[3],inactive
O=C(O)CCCc1ccc(N(CCCl)CCCl)cc1,Potency,[2],inactive
same,Potency,[3],inactive
CCC(CC)(CNC(=O)CCCO)c1cccc(OC)c1,Potency,[2],inactive
same,Potency,[3],inactive
C=C(C)[C@H]1CN[C@H](C(=O)O)[C@H]1CC(=O)O,Potency,[2],inactive
same,Potency,[3],inactive
O=C(Nc1ccc(Br)cc1)c1cc(Br)cc(Br)c1O,Potency,[3],inactive
C[C@@H]1CC2=CC(=O)CC[C@@H]2[C@H]2CC[C@@]3(C)[C@@H](CC[C@]3(C)O)[C@@H]21,Potency,[2],inactive
same,Potency,[3],inactive
CN1C(=O)NC(=O)C(C)(C2=CCCCC2)C1=O (stereo not drawn),Potency,[2],inactive
same,Potency,[3],inactive
CNC(C)(C)Cc1ccccc1,Potency,[2],inactive
same,Potency,[3],inactive
CCOC(=O)CC(SP(=S)(OC)OC)C(=O)OCC (stereo not drawn),Potency,[3],inactive
C=CCC1(C(C)CC)C(=O)NC(=O)NC1=O (stereo not drawn),Potency,[2],inactive
same,Potency,[3],inactive
C#CC(O)(C=CCl)CC (stereo not drawn),Potency,[2],inactive
same,Potency,[3],inactive
C[C@]12CCC(=O)C=C1CC[C@@H]1[C@@H]2CC[C@]2(C)C(=O)CC[C@@H]12,Potency,[2],inactive
same,Potency,[3],inactive
C[C@](O)(CS(=O)(=O)c1ccc(F)cc1)C(=O)Nc1ccc(C#N)c(C(F)(F)F)c1,Potency,[2],inactive
same,Potency,[3],inactive
same,Potency,[4],14.8 µM (active)
CC(C)NC(C)C,Potency,[2],inactive
same,Potency,[3],inactive
C=CCN1C[C@H](C)N([C@H](c2ccc(C(=O)N(CC)CC)cc2)c2cccc(OC)c2)C[C@H]1C,outcome,[2],inactive [at 9.52 µM]
same,"activity change, negative = inhibition",[3],-0.741% [at 9.73 µM] (inactive)
same,outcome,[5],inactive [at 11.6 µM]
same,"activity change, negative = thiol reactive",[6],24.3% [at 11.5 µM] (inactive)
same,"activity, negative = inhibition",[7],1.52% [at 11.6 µM] (inactive)
same,redox activity (% of DA3003),[8],9.33% [at 11.5 µM] (inactive)
C[C@]12CC[C@H]3[C@@H](CCC4=CC(=O)CC[C@@H]43)[C@@H]1CC[C@@H]2OC(=O)CCc1ccco1,Potency,[2],inactive
same,Potency,[3],inactive
CCOP(=S)(OCC)Oc1ccc2c(C)c(Cl)c(=O)oc2c1,Potency,[2],inactive
same,Potency,[3],inactive
COP(=S)(OC)SCN1C(=O)c2ccccc2C1=O,Potency,[3],inactive
C[C@]12CC[C@@H]3c4ccc(OC(=O)N(CCCl)CCCl)cc4CC[C@H]3[C@@H]1CC[C@@H]2O,Potency,[2],inactive
same,Potency,[3],inactive
COc1cc(OC)c(OC)cc1C=O,Potency,[4],inactive
CC(C)C[C@H](CN)CC(=O)O,Potency,[2],inactive
same,Potency,[3],inactive
same,Potency,[4],inactive
Oc1ccc(Cl)cc1,Potency,[2],inactive
same,Potency,[3],inactive
COc1cccc(C(=O)CCN[C@@H](C)[C@H](O)c2ccccc2)c1,Potency,[2],inactive
same,Potency,[3],inactive
C[C@]12CC[C@H]3[C@@H](CC[C@@]45O[C@H]4C(O)=C(C#N)C[C@]35C)[C@H]1CC[C@H]2O,Potency,[2],inactive
same,Potency,[3],inactive
O=c1c(C2CC(c3ccc(-c4ccc(Br)cc4)cc3)Cc3ccccc32)c(O)sc2ccccc12 (stereo not drawn),Potency,[2],22.7 µM (active)
same,Potency,[3],inactive
C[C@]12Cc3cn[nH]c3C[C@@H]1CC[C@@H]1[C@@H]2CC[C@@]2(C)[C@H]1CC[C@]2(C)O,Potency,[2],inactive
same,Potency,[3],inactive
CN1C(=O)COc2c(C(=O)NC3CN4CCC3CC4)cc(Cl)cc21 (stereo not drawn),Potency,[2],inactive
same,Potency,[3],inactive
same,Potency,[4],inactive
Clc1ccc(C(c2ccc(Cl)cc2)C(Cl)(Cl)Cl)cc1,Potency,[2],inactive
same,Potency,[3],inactive
COC(=O)C(c1ccccc1)C1CCCCN1 (stereo not drawn),Potency,[2],inactive
same,Potency,[3],inactive
COP(=S)(OC)Oc1ccc(SC)c(C)c1,Potency,[2],inactive
same,Potency,[3],inactive
c1ccc2c(c1)sc1ccccc12,Potency,[2],inactive
same,Potency,[3],inactive
C[C@]12CC[C@@H]3c4ccc(OC(=O)N(CCCl)CCCl)cc4CC[C@H]3[C@@H]1CC[C@@H]2OP(=O)(O)O,Potency,[2],inactive
same,Potency,[3],inactive and 12.6 µM (active)
same,outcome,[5],inactive
same,outcome,[6],inactive
same,outcome,[7],inactive
CC(=O)OCC1=C(C(=O)O)N2C(=O)[C@@H](N)[C@H]2SC1,Potency,[2],12.8 µM (active)
same,outcome,[5],inactive
same,outcome,[7],inactive
C[C@@H](N)[C@@H](O)c1ccccc1,Potency,[3],inactive
Nc1ccc([As](=O)(O)O)cc1,Potency,[2],inactive
same,Potency,[3],inactive
O=[N+]([O-])O[C@H]1CO[C@H]2[C@@H]1OC[C@H]2O[N+](=O)[O-],Potency,[2],inactive
same,Potency,[3],inactive
CCC(C)C(C)(COC(N)=O)COC(N)=O (stereo not drawn),Potency,[2],inactive
same,Potency,[3],inactive
C[N+]1(CCF)[C@@H]2CC[C@H]1CC(OC(=O)C(O)(c1ccccc1)c1ccccc1)C2 (stereo partly drawn),Potency,[2],inactive
same,Potency,[3],inactive
